GPR7 antagonist = blocks human GPR7 receptor signaling. 1.1% of 290,000 active. inhibition, % at 4.4 µM. GPR7-expressing cells, fluorescence antagonist assay. P48145; in the data active = inhibition above about 16%, passing the limit was not always enough;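 note: cells stimulated with the agonist NPW; 0% = agonist with vehicle and 100% = vehicle without agonist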
Kir21 block = Kir2.1 (mouse) channel inhibition; P35561; 0.85% of 310,000 active; B-score at 10 µM; HEK293-Kir2.1, FluxOR thallium flux fluorescence; stronger effect = lower value;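 active = fluorescence ratio B-score at or below minus 3 SD of library scores, with starting-brightness B-score within 2 SD, cut at about -4.2 in these data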;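 note: channel flux triggered by added potassium and thallium sulfate stimulus; B-score of peak minus minimum fluorescence over baseline after thallium stimulus; more negative B-score means stronger Kir2.1 block with less thallium influx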
Target sequence (P35561 whole entry, looked up): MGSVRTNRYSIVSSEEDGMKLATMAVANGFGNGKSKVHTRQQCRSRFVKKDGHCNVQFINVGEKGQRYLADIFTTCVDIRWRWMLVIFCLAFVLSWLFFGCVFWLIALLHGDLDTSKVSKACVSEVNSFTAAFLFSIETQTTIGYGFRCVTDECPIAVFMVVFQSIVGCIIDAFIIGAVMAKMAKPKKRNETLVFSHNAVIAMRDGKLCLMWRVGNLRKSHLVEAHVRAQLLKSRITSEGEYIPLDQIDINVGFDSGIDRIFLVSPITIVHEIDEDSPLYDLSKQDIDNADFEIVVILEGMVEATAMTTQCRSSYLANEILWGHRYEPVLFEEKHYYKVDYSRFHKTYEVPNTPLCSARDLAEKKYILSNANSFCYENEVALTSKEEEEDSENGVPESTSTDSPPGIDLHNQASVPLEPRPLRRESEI
CHT block = inhibitors of human choline transporter CHT | Q9GZV3 | CHT-expressing cells, membrane potential dye, choline response; stronger effect = lower value | B-score at 10 µM | 0.86% of 310,000 active | AID 488975;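 active = B-score over 3 SD under the library average, and starting fluorescence ratio not unusually high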;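 note: choline stimulus applied at its EC90 after an EC20 pre-addition; B-score computed on integrated fluorescence ratio after choline addition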
TMEM16A act = activators or potentiators of mouse TMEM16A chloride channel. Q8BHY3. HEK293 TMEM16A/YFP-H148Q/I152L, iodide quench fluorescence; stronger effect = lower value. B-score at 10 µM. 0.3% of 340,000 active. AID 623877;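 active = fluorescence-ratio B-score plate-corrected deviation score at least 3 library SD below zero, with starting fluorescence score within 5 deviations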;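 note: channel opened by trigger with iodide after compound preincubation; score built on the fluorescence ratio of max minus min over baseline; more negative score means more quench and so TMEM16A activation or potentiation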
ANO1 block = blocks the mouse calcium-activated chloride channel TMEM16A; Q8BHY3; HEK293 TMEM16A/YFP iodide influx fluorescence, ionomycin; normalized B-score (activity score, 25-100; higher = stronger inhibition) at 10 µM; 1.2% of 310,000 active; AID 588511;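 active = ratio plate-corrected score three or more library SD toward inhibition, starting fluorescence score within five deviations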;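 note: score derived from kinetic fluorescence span divided by baseline fluorescence per well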
CHT PAM = allosteric activators of human choline transporter CHT. Q9GZV3. CHT-expressing cells, membrane potential dye, choline EC20; stronger effect = higher value; LV-AA mutant CHT in HEK293 cells. B-score at 10 µM. 0.49% of 310,000 active. AID 488977;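 active = initial fluorescence not abnormally high and integrated response B-score, plate-corrected, over 3 SD above library mean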
GPR7 antag conf = human GPR7 antagonism, confirmation assay | shares compounds with GPR7 antagonist | GPR7-expressing cells, calcium fluorescence antagonist mode | inhibition, % at 4.4 µM | 52% of 2,400 active | AID 1952; in the data active = inhibition above about 24%;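 note: stimulated with the GPR7 agonist NPW; 0% = agonist plus vehicle and 100% = vehicle alone without agonist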
MCHR1 antagonist = MCHR1 (human) antagonism in GPR7 counter-screen; shares compounds with GPR7 antagonist; MCHR1-expressing cells, fluorescence antagonist assay; inhibition, % at 4.4 µM; 62% of 2,400 active; AID 2148; in the data active = inhibition above about 22%;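 note: 0% = vehicle with agonist and 100% = vehicle without agonist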
* hit, by the source's call; i = inactive; x = no result given; ! = repeats disagree. The list is not random: actives were taken first. Their share in the collection is about 3.7%.

SMILES	GPR7 antagonist	Kir21 block	CHT block	TMEM16A act	ANO1 block	CHT PAM	GPR7 antag conf	MCHR1 antagonist
CN1C2CCC1/C(=C\c1ccccc1F)C(=O)/C2=C/c1ccccc1F	27.8*	0.3	i	i	i	i	21.6	34.0*
Clc1ccc(-n2c(SC/C=C/c3ccccc3)nnc2-c2cccnc2)cc1	31.5*	-3.14	i	i	i	i	26.9*	21.0
O=C(NCCCC1CCCC1)C1CCC(=O)N(Cc2ccc(Cl)cc2)C1 (stereo not given)	28.1*	-2.59	i	i	i	i	3.6	-5.8
CC(=O)N1c2ccccc2C(C)(c2ccccc2)CC1(C)C (stereo not given)	3.9	0.77	i	i	i	i	x	x
CCNc1nc2ccccc2[nH]1	5.5	0.36	i	i	i	i	x	x
Cc1ccn(CCC(=O)NC2CC(C)(C)Cc3c2cnn3-c2ccccc2C)n1 (stereo not given)	-7.3	1.19	i	i	i	i	x	x
COc1cccc(C(=O)COc2cccc(NC(=O)c3cccc([N+](=O)[O-])c3)c2)c1	28.6*	x	i	i	i	i	29.1*	68.6*
CCOc1cccc(C(=O)Nc2ccc3c(c2)OCCO3)c1	1.2	-2.03	i	i	i	i	x	x
CCc1ccccc1NC(=O)C1CCCN(c2ncnc3onc(-c4ccc(F)cc4)c23)C1 (stereo not given)	28.6*	-0.56	i	i	i	i	16.5	21.7*
O=C(Cn1cnc2cc([N+](=O)[O-])ccc2c1=O)Nc1ccccc1Cl	-13.2	-0.41	i	i	i	i	x	x
Clc1ccccc1-c1nnn(Cc2ccc(-c3nn[nH]n3)cc2)n1	23.7*	-1.43	i	i	i	i	28.7*	18.7
COC(=O)CNC(=O)c1c(-c2ccccc2Cl)noc1C	23.2*	-0.42	i	i	i	i	-1.4	2.0
O=C(c1ccco1)N1N=C(c2ccc(Br)cc2)CC1c1ccco1 (stereo not given)	x	x	x	i	x	x	x	x
C=CCOc1cccc(C(=O)/C=C2/C(=O)Nc3ccccc32)c1	43.1*	-2.41	i	i	i	i	65.3*	80.6*
COc1cc(NC(=O)Cn2c(=O)n(-c3cccc(C)c3)c(=O)c3c(C)c(C)sc32)cc(OC)c1	-4.9	0.66	i	i	i	i	x	x
CCOC(=O)/C=c1\s/c(=C\c2sccc2C)c(=O)n1CC(=O)NCc1ccc(C)cc1	-10.7	1.07	i	x	i	i	x	x
Cc1ccccc1OCCn1cnc2cc([N+](=O)[O-])ccc2c1=O	26.2*	-1.04	i	i	i	i	27.1*	54.8*
O=C(N=Nc1c(O)[nH]c2ccccc12)c1cc(-c2cccs2)[nH]n1	29.3*	1.18	i	i	i	i	-5.9	29.2*
CC(C)[C@H](NC(=O)c1ccccc1Br)C(=O)OCc1nc2ccsc2c(=O)[nH]1	x	-1.12	i	i	i	i	x	x
CC1(C)NC(=O)N(CC(=O)Nc2cc(S(=O)(=O)N3CCOCC3)ccc2N2CCOCC2)C1=O	27.4*	0.77	i	x	i	i	-9.9	-2.3
CCc1ccc(N2C(=O)CN(Cc3ccccc3)C2=S)cc1	38.8*	0.94	i	i	i	i	5.0	-2.5
CCCN(CCC)S(=O)(=O)c1ccc(C(=O)Nc2ccc(S(=O)(=O)Nc3nnc(CC)s3)cc2)cc1	-2.1	0.06	i	i	i	i	x	x
COc1ccccc1C(=O)NC1CCSc2ccccc21 (stereo not given)	3.2	0.1	i	i	i	i	x	x
O=C(c1ccccc1)c1ccccc1C(=O)c1ccccc1	-9.3	-2.29	i	i	i	i	x	x
CSc1ccccc1OCc1cc(C(=O)N2CCN3CCCC3C2)no1 (stereo not given)	-3.2	-1.39	i	i	i	i	x	x
SMILES	GPR7 antagonist	Kir21 block	CHT block	TMEM16A act	ANO1 block	CHT PAM	GPR7 antag conf	MCHR1 antagonist
COc1cc(CC(=O)OCC(=O)NCc2ccco2)cc(OC)c1OC	x	x	x	i	x	x	x	x
COc1ccc(-c2c(C)oc3cc(O)cc(O)c3c2=O)cc1OC	26.8*	-0.15	i	i	i	i	1.6	14.8
COc1ccc(OC)c(S(=O)(=O)Nc2ccc3[nH]c(=O)[nH]c3c2)c1	1.7	0.75	i	i	i	i	x	x
CCOc1ccc(N(CC(=O)N2CCCCCC2)S(C)(=O)=O)cc1	4.8	0.02	i	i	i	i	x	x
Cc1cc(-c2ccc(S(=O)(=O)N3CCN(c4cccc(C)c4C)CC3)s2)on1	29.0*	-0.22	i	i	i	i	14.5	39.6*
CCOc1c(Br)cc(/C=C(\C#N)C(=O)NC2CC2)cc1OC	24.2*	-0.09	i	i	i	i	47.3*	41.2*
CN(/N=C/c1ccc(-c2ccc([N+](=O)[O-])cc2)o1)c1ccccc1	45.4*	-1	i	i	i	i	56.3*	71.5*
Cc1cc(=O)oc2cc(OC(=O)c3ccccc3)ccc12	x	0.93	i	i	i	i	x	18.2
N/C(=N\OC(=O)COc1ccccc1)c1ccc(Cl)cc1	23.9*	1.17	i	i	i	i	-4.9	8.1
COc1ccccc1CNC(=O)c1n[nH]c2ccccc12	30.3*	1.34	i	i	i	i	22.6	20.2
CC(Sc1n[nH]c(N)n1)C(=O)Nc1cccc(S(=O)(=O)N2CCOCC2)c1 (stereo not given)	-14.2	-0.51	i	i	i	i	x	x
Cc1ccc(Cc2nc(-c3ccncc3)no2)cc1	23.5*	0.14	i	i	i	i	12.1	28.3*
Cc1ccc(S(=O)(=O)N2CCN(Cc3ccccc3)CC2)s1	x	x	x	i	x	x	x	x
O=C(COC(=O)Cc1ccc(-c2ccccc2)cc1)NCc1ccccc1	16.4	1.12	i	i	i	i	x	x
O=C(NCCO)C(=O)NCC1OCCCN1S(=O)(=O)c1cc(F)ccc1F (stereo not given)	-17.6	0.04	i	i	i	i	x	x
CCc1ccc(OCc2nnc(NC(=O)c3cccs3)s2)cc1	24.7*	1.67	i	i	i	i	-2.8	-1.5
O=C(NCCC1=CCCCC1)c1ccc(Cl)c(S(=O)(=O)N2CCCCC2)c1	49.6*	0.2	i	i	25*	i	44.0*	50.2*
O=C(Nc1ccc(F)cc1)c1ccc(CN2CCc3ccccc3C2)cc1	14.1	-0.96	i	i	i	i	x	x

Source: PubChem BioAssay (several laboratories)
